From PubChem BioAssay come the findings set out here.

Molecules are shown by their SMILES. Calls of active or inactive are those of the source.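 Rule for the calls: active = inhibition above the hit cutoff set in the earlier primary screen (cut at about 27% in these data); inactive = the rest.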

The target of the assay is Protein phosphatase methylesterase 1 (Homo sapiens) (UniProt Q9Y570). Description: PME-1 inhibitor activity retest, confirmation, biochemical, fluorescence polarization, FP-Rh probe, triplicate (AID 2171).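 Note: 0% = enzyme with DMSO and 100% = wells lacking PME-1.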 The note with it: recombinant PME-1, FP-Rh probe fluorescence polarization; at 5.9 µM; active compounds read high.
Sequence of Protein phosphatase methylesterase 1 (Homo sapiens) (Q9Y570 whole entry, looked up): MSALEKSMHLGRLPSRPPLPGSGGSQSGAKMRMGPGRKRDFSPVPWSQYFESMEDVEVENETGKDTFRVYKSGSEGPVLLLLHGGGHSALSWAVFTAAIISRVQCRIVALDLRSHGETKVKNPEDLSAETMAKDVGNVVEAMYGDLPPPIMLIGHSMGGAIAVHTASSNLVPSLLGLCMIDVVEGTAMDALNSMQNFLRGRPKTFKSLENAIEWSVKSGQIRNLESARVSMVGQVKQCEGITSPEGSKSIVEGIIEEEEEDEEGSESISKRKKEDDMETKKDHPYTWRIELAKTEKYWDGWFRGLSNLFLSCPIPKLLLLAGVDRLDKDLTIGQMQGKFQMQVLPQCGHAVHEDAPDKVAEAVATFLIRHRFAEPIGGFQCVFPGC
On to `CC(C)Oc1ccc(S(=O)(=O)N2CCCCC2)cc1NC(=O)CN1C(=O)NC(C)(c2ccccc2)C1=O` (stereo not given), for which the inhibition was 42.6% (active). With `COc1ccc(/C=C/c2c(-c3ccc(OC)cc3)oc3cccnc23)cc1`, the inhibition is 24.5% (inactive).

For `N#Cc1c(N)nc2c3c(sc(=N)c2c1N)NC(=O)CC3c1c(F)cccc1Cl` (stereo not given), the inhibition is 38.2% (active). In the case of `COc1cc(N/N=C(\C)c2ccc(O)c(C)c2)nc(-c2ccccc2)n1` it was 27.3% (active); in that of `Cc1cc2c(N=O)c(NO)ccc2[nH]1`, 33.3% (active). For `COc1cc2c(cc1OC)C(c1cc(Br)ccc1F)N(C(=O)CCl)CC2` (stereo not given), the inhibition is 51.5% (active). Consider `COc1cc(/C=N/NC(=O)C(Cc2c[nH]c3ccccc23)NC(=O)OCc2ccccc2)cc([N+](=O)[O-])c1O` (stereo not given), for which the inhibition was 15.4% (inactive). Turning to `CCOc1cccc(/C=N/NC(=S)Nc2cc(S(=O)(=O)N3CCOCC3)ccc2N2CCOCC2)c1O`, the inhibition was 25.1% (inactive).

In the case of `O=C(OCCOCCN=C1NS(=O)(=O)c2ccccc21)c1ccccc1Br`, the inhibition is 5.54% (inactive). For `N#C/C(=C/c1ccc(N2CCCC2)c([N+](=O)[O-])c1)c1nc2ccccc2[nH]1` the value was 30.9% (active); for `CCN1C(=O)/C(=C2/Sc3ccccc3N2CC)S/C1=N\c1ncn[nH]1`, 42.6% (active); for `Cc1cc(C(C#N)c2ccc(Cl)cc2)c(Cl)cc1NC(=O)c1cc(I)cc(I)c1O` (stereo not given), 47.6% (active).

As to `O=C(N/N=C/c1ccc(O)c(O)c1)c1ccc(CSc2cccc3cccnc23)cc1`, the inhibition is -3.59% (inactive).

For `Cc1cc(SCC(=O)N/N=C/c2ccc(O)c(O)c2O)c(C)cc1Br`, the inhibition is -9.75% (inactive). For `Cc1ccc(C)c(-n2c3nc(=O)[nH]c(=O)c-3cc3cc([N+](=O)[O-])ccc32)c1` the value was 24.5% (inactive); for `CCCC(=Nc1ccc(N)cc1)C1=C(O)C(C(=O)OC)C(C)(C)CC1=O` (stereo not given), 4.48% (inactive); for `C/C(=N/Nc1ccnc2cc(Cl)ccc12)c1ccc(N)cc1`, 26% (inactive).

On to `CCOc1ccc(NC(=O)Nc2ccc3c(c2)N(C)C(=O)CS3)cc1`, for which the inhibition is 14.8% (inactive). For `CCn1c(C)c(/C=N/Nc2nc3ccccc3s2)c2ccccc21` the value was 16.8% (inactive); for `Nc1ccc(Nc2nc3ccccc3[nH]2)cc1`, 43.7% (active); for `O=C(O)c1cc(N/N=C/c2c(O)ccc3ccccc23)ccc1Cl`, 20.7% (inactive). For `COc1ccc(-c2cc(-c3c(O)c(OC)c4occc4c3OC)[nH]n2)cc1OC` the value was 12.9% (inactive).

Consider `CCn1c(CSc2nnc(-c3cccnc3)n2-c2ccccc2C)nc2cc(C(=O)O)ccc21`, for which the inhibition is 82% (active). With `O=C1c2cccc3c(N4CCCCC4)ccc(c23)C(=O)N1c1cccc(O)c1`, the inhibition is -13.8% (inactive). In the case of `O=C(O)c1ccccc1N/N=C/c1cc(Br)cc(Br)c1O` it was 43.7% (active). As to `CCc1cccc(CC)c1NC(=O)COc1ccccc1C(=O)c1cc(C#N)c(=O)n(C2CCCCC2)c1`, the inhibition is 35.9% (active). Consider `CCCCNc1c2c3c(cccc3n(C)c1=O)C(=O)c1ccccc1-2`, for which the inhibition was 71.1% (active). In the case of `COc1ccc(/C=N/Nc2snc(SC)c2C#N)cc1OC` it was 24.9% (inactive); in that of `Cn1c(=O)c2c(nc(CN3CCN(C(c4ccccc4)c4ccccc4)CC3)n2CCCO)n(C)c1=O`, 23.8% (inactive); in that of `N#CCC(=O)Nc1ccc(C(=O)OCC(=O)Nc2ccccc2Sc2ccccc2)cc1`, -19% (inactive). In the case of `O=C1C=C(N2CCCCC2)c2ccccc2C1=O` it was 43% (active). Regarding `COc1ccc(/C=c2\s/c(=C/C(=O)c3ccc(C)cc3)[nH]c2=O)c(OC)c1`, the inhibition was 18.9% (inactive). For `O=C(COc1ccccc1C(=O)N/N=C\c1ccc(O)c(O)c1)N/N=C/c1ccc(O)c(O)c1` the value was -40.9% (inactive); for `CCCC(=O)NC(c1ccccc1Cl)c1c(O)ccc2ccccc12` (stereo not given), 58.5% (active). For `CCC(C)c1ccc(S(=O)(=O)N2CCN(C(=O)COc3ccc4c(C)cc(=O)oc4c3)CC2)cc1` (stereo not given) the value was 0.33% (inactive); for `N#Cc1c(N)n(CCOC(=O)c2cccc([N+](=O)[O-])c2)c2nc3ccccc3nc12`, 19.5% (inactive).

With `CCOc1ccc(/C=C2\SC(=S)N(C(C(=O)O)c3ccccc3)C2=O)cc1OC` (stereo not given), the inhibition was 43.8% (active).

Consider `Fc1cccc2sc(Nc3nnc(-c4ccccc4)o3)nc12`, for which the inhibition is 33% (active). In the case of `Oc1ccc(/C=N/Nc2ccc(C(F)(F)F)cn2)c(O)c1` it was 17.8% (inactive); in that of `Cc1cccc(NC(=S)N/N=C/c2c[nH]c3ccccc23)c1`, 33.3% (active).

What is called inhibition is the relative decrease from the control value, in per cent.
